In PubChem BioAssay one finds composite z-score and z-score data, which are given here for 13 compounds.

Active and inactive are the calls of the source. Unless noted, how the calls were made is not given here.

Experiment [1] deals with XIP peptide (Xip251-270) binding. The experiment is described as follows: XIP fragment 251-270 binding compounds – biochemical, small-molecule microarray, fluorescence 635/667 nm, 0.1 µg/mL protein, primary screen (AID 1182). The following applies: fluorescent protein binding, 635 nm, higher = more signal, called active from +8 up or from −8 down.
Experiment [2] has as its system XIP peptide (Xip251-270). The experiment is described as follows: compounds binding XIP fragment 251-270 – biochemical, small-molecule microarray, fluorescence 635/667 nm, 0.5 µg/mL protein, primary screen (AID 1183). The conditions noted are these: fluorescence 635 nm, higher = more signal.
Experiment [3] is described as follows: blood-stage malaria parasite viability loss – strain 3D7, DAPI fluorescence, 100 nL, primary screen (AID 1184).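 Further: parasites grown inside human red blood cells in medium with human serum.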 The conditions noted are these: P. falciparum 3D7 growth, 3 d, higher = more signal.
In experiment [4] the target is Homeobox protein Hox-A13 (Mus musculus) (UniProt Q62424). Nature of the experiment: disruptors of Hoxa13 oligonucleotide interaction – biochemical, fluorescence polarization, labeled oligonucleotide, primary screen (AID 1185). The conditions noted are these: Hoxa13:DNA binding, 15 min, higher = more signal, called active from +8 up or from −8 down.
Sequence of Homeobox protein Hox-A13 (Mus musculus) (Q62424 whole entry, looked up): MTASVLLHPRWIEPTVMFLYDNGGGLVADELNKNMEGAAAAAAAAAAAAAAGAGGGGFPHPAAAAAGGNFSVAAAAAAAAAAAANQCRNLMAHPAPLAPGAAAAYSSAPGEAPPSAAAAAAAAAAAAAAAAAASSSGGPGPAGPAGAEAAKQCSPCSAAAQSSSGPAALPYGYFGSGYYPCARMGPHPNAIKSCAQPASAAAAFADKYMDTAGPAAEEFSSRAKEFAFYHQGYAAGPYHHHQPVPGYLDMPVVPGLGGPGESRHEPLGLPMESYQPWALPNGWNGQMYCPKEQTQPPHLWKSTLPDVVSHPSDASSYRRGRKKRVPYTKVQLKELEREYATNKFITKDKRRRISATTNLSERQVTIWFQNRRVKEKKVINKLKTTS
The nature of experiment [5]: blockers of DNA damage checkpoint Chk1 activation – imaging, HeLa, hydroxyurea, phospho-Chk1 antibody, percent positive cells, primary screen (AID 1186). The conditions noted are these: hydroxyurea-induced phospho-Chk1 immunofluorescence imaging, higher = more signal.
Experiment [6] can be described thus: blockers of DNA damage checkpoint Chk1 activation – imaging, HeLa, hydroxyurea, phospho-Chk1 nuclear intensity, primary screen (AID 1187). The conditions noted are these: hydroxyurea-induced phospho-Chk1 immunofluorescence imaging, higher = more signal.

For `CC[C@@H]1[C@H]2C3C(=O)N(CC)C(=O)C3CC(=O)[C@H]2[C@H](c2ccc(C)cc2)N1S(=O)(=O)c1ccc(C)cc1` (stereo partly drawn), the composite z-score in experiment [1] is 0.117 (inactive); in experiment [2], 0.643. Moreover, the z-score in experiment [3] is -0.915; in experiment [4], -4.84 (inactive); in experiment [5], 0.2 (inactive); in experiment [6], -0.264 (inactive).
Regarding `C=C[C@@H](C)[C@H](OC(=O)Nc1ccc(SC)cc1)c1ccc(OCCO)cc1`, the composite z-score was 0.263 (inactive) in experiment [1] and -0.0795 in experiment [2]. For the same compound, the z-score in experiment [3] is -0.005; in experiment [4], -4.89 (inactive); in experiment [5], -0.405 (inactive); in experiment [6], 0.433 (inactive).
Consider `CC(C)OC(=O)CC(=O)CC(O)c1cccc(C#N)c1` (stereo not drawn), for which the composite z-score in experiment [1] was 0.768 (inactive); in experiment [2] it was 0.778. In addition, the z-score in experiment [3] is 0.612; in experiment [4], -0.542 (inactive); in experiment [5] it was -0.467 (inactive); in experiment [6], -0.295 (inactive).
In the case of `CC=CC(O)C1C=CC2C(=O)N(c3ccccc3)C(=O)C2N1Nc1ccc([N+](=O)[O-])cc1` (stereo not drawn), the composite z-score in experiment [1] was 0.542 (inactive); in experiment [2], 0.135. Besides, the z-score in experiment [3] is 1.01; in experiment [4], -3.01 (inactive); in experiment [5] it was -0.263 (inactive); in experiment [6], -0.973 (inactive).
With `COc1ccc([Si](C)(C)[C@@H]2[C@@H](CCn3cc([C@H](O)c4ccccc4)nn3)O[C@]3(C(=O)N(Cc4ccc(N5CCOC5=O)cc4)c4ccccc43)[C@H]2C)cc1`, the composite z-score was 0.0449 (inactive) in experiment [1] and 0.823 in experiment [2]. The z-score in experiment [3] was -2.78; in experiment [4] it was -3.54 (inactive); in experiment [5] it was 0.875 (inactive); in experiment [6] it was 0.221 (inactive).
Turning to `COc1ccc([Si](C)(C)[C@H]2[C@H](CCn3cc([C@H](O)c4ccccc4)nn3)O[C@@]3(C(=O)N(Cc4ccc(N5CCC5=O)cc4)c4ccccc43)[C@@H]2C)cc1`, the composite z-score in experiment [1] is 0.588 (inactive); in experiment [2], 0.576. Further, the z-score in experiment [3] is -1.87; in experiment [4], -2.79 (inactive); in experiment [5], -0.162 (inactive); in experiment [6], -0.628 (inactive).
Turning to `[N-]=[N+]=Nc1ccccc1C[C@]1(C(=O)NCc2ccccc2)N=C(c2ccc(OCCCO)cc2)O[C@H]1c1ccccc1`, the composite z-score is 0.222 (inactive) in experiment [1] and 0.813 in experiment [2]. Also, the z-score in experiment [3] is -2.07; in experiment [4], -0.801 (inactive); in experiment [5], 0.0726 (inactive); in experiment [6], 0.176 (inactive).
`COCCOC(=O)N1C(=O)[C@@]2(c3ccccc31)[C@H](C(=O)N1CCN(c3ncccn3)CC1)[C@H]1C(=O)O[C@H](c3ccccc3)[C@H](c3ccccc3)N1[C@@H]2c1ccc(OCCO)cc1`: the composite z-score was 0.707 (inactive) in experiment [1] and 0.791 in experiment [2]. The z-score was -1.93 in experiment [3], -0.387 (inactive) in experiment [4], 0.065 (inactive) in experiment [5] and 0.182 (inactive) in experiment [6].
Turning to `C=C(CCCC)C(=O)CC[C@@H](OC(=O)c1cccnc1)c1ccccc1OCCO`, the composite z-score in experiment [1] was -0.451 (inactive); in experiment [2], -0.0138. The z-score in experiment [3] is -3.08; in experiment [4], -3.61 (inactive); in experiment [5], -0.383 (inactive); in experiment [6] it was -0.227 (inactive).
As for `O=C1O[C@@H](c2ccccc2)[C@@H](c2ccccc2)N2[C@@H](c3ccc(O)cc3)[C@]3(C(=O)Nc4ccc(C#CCCO)cc43)[C@@H](C(=O)Nc3nc4ccccc4s3)[C@H]12`, the figures for the composite z-score in experiment [1] and in experiment [2] were 0.336 (inactive) and 0.732, respectively. Also, the z-score was 0.204 in experiment [3], -0.524 (inactive) in experiment [4], 0.151 (inactive) in experiment [5] and 0.283 (inactive) in experiment [6].
`CCOC(=O)[C@H]1C/C=C/C[C@H](C(=O)OCC)C(=O)O[C@H]2[C@@H](OC)O[C@H](CO)[C@@H](OC(=O)CCc3ccccc3)[C@@H]2OC1=O`: the composite z-score is -0.0432 (inactive) in experiment [1] and 0.486 in experiment [2]. For the same compound, the z-score in experiment [3] was -1.24; in experiment [4], -2.57 (inactive); in experiment [5], -0.0591 (inactive); in experiment [6], -0.23 (inactive).
As to `CN1C(=O)[C@@]2(CCS(=O)(=O)c3ccccc3)N=C(c3ccc(OCCCO)cc3)O[C@H]2c2ccccc21`, the composite z-score is 0.489 (inactive) in experiment [1] and 0.182 in experiment [2]. Moreover, the z-score in experiment [3] is -2.07; in experiment [4] it was -6.19 (inactive); in experiment [5], -0.262 (inactive); in experiment [6] it was 0.146 (inactive).
`NC(=O)NCC#Cc1ccc2c(c1)[C@]1(C(=O)N2)[C@H](c2ccc(O)cc2)N2[C@H](c3ccccc3)[C@H](c3ccccc3)OC(=O)[C@H]2[C@@H]1C(=O)Nc1nc2ccccc2s1`: the composite z-score was 0.541 (inactive) in experiment [1] and 0.453 in experiment [2]. Further, the z-score in experiment [3] was 0.364; in experiment [4], 0.608 (inactive); in experiment [5], -0.275 (inactive); in experiment [6], 0.0338 (inactive).
